In the supplement of paper PMC6555819:

How the values were obtained:
Assay in all cases: PBM binding z-score (relative to random genomic background probes); higher = stronger binding; sequences stand for … in GC…GCGATTGACAGCGTAGAATGAAGG
[1] = system: RARb homodimer (NR concentration 270 nM)
Method in brief: (§1)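 Scanned fluorescence from custom Agilent 4×180K protein-binding microarrays was regression-normalized. Binding z-scores use random background probes as reference. Ligand-free nuclear receptor dimers were incubated on the arrays for 1 h and detected with antibodies against each partner (one per run).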

[2] = system: RARg:RXRa (NR concentration 270 nM, RXRa partner concentration 90 nM)
Method in brief: as §1

[3] = system: RARg homodimer (NR concentration 270 nM)
Method in brief: as §1

[4] = system: RXRa DBDmut IVT, anti-RXR (DBD mutation: RXRa K156A/R161A, NR concentration 90 nM)
Method in brief: as §1

[5] = system: RXRa homodimer (NR concentration 180 nM)
Method in brief: as §1

[6] = system: THRa:RXRa (NR concentration 90 nM, RXRa partner concentration 90 nM)
Method in brief: as §1

[7] = system: THRa homodimer (NR concentration 90 nM)
Method in brief: as §1

[8] = system: VDR:RXRa (NR concentration 270 nM, RXRa partner concentration 90 nM)
Method in brief: as §1

[9] = system: VDR homodimer (NR concentration 270 nM)
Method in brief: as §1

Sequence	PBM binding z-score [1]	PBM binding z-score [2]	PBM binding z-score [3]	PBM binding z-score [4]	PBM binding z-score [5]	PBM binding z-score [6]	PBM binding z-score [7]	PBM binding z-score [8]	PBM binding z-score [9]
CGAACTAGGTCATCGACAGGACAGTGAATAGTAA	2.75	4.84	4.87	2.2	2.72	3.06	0.98	2.57	1.39
ATCGAAAGGTCGAGGTTAGTATAGAGAAAGGGAA	2.8	4.49	4.52	1.18	4.37	2.51	0.341	2.75	0.514
ACTAGCAGGCCAAGGGTCACGCAAGATTAGTCCG	4.29	5.29	4.8	0.355	5.96	3.38	0.69	3.76	1.24
CCTACTGGGGCAAGGTTACCATAACGCACAGCCA	1.26	1.22	1.37	-0.688	1.02	1.14	0.409	0.252	0.0551
ACAGCCAGGTGATGAAGGTAACTCAGGCTATCAT	-0.0957	-0.0664	0.0616	-0.658	0.21	1.1	0.166	-0.126	-0.584
CAAACTAGGCCACAGAGGTCAAAGTCCGTGCGTA	4.87	5.71	4.91	2.16	6.16	3.95	1.62	6.29	4.03
TAACCTAGGTCATTGGGCCAGTATAGTACGCATC	3.46	4.58	4.75	2.44	3.95	3.19	1.52	2.89	2.14
CCTACTCGGCCATTCAGAGGTCATTGATCATATG	4.19	4.17	3.64	2	3.59	3.32	1.99	4.06	4.02
CAAACTAGGTCCCAGAGGTCAAAGTCCGTGCGTA	4.35	5.07	4.38	2.04	5.62	3.67	1.58	5.88	3.87
CCTACTGGGACACGAAAGGTCATTGATTCAGTGA	4.97	4.63	4.53	0.718	5.12	3.77	1.35	4.06	2.67
CCTACTGGGCCATCTGGTCATTGATATCAACGTT	0.54	0.0182	0.419	-0.267	-0.224	-0.171	0.0962	-0.267	-0.0886
GCTGCTATGTCAGGTTGGTCAGCTAACGGGTACG	0.477	-0.153	0.0688	0.041	-0.315	-0.187	-0.332	-0.421	-0.186
ATCTCTAGGTTACAAGTTCAGTGAAAGAGAGGAC	2.77	2.81	2.37	1.65	1.76	2.02	1.48	2.7	2.9
ATCGAAAGGTCGTGTGGTGAGTATACAGAAAGGC	2.97	4.21	3.83	2.19	4.59	2.39	0.842	3.66	2.03
TCTCGGAGGACACGAAGGTCAGAGTTTTCCAGAG	3.77	3.25	3.92	0.753	2.03	2.83	1.19	2.41	1.93
CCTTATGGGTCACGAGGTTATAGCACGACGAGCG	3.34	5.59	4.86	1.46	6.1	3.3	0.63	4.4	1.1
CCTCCTGGGCCAAAGGTCATTGATTCCAATGCTC	4.24	5.81	4.61	0.646	6.35	3.17	0.804	4.75	2.32
CGAACTAGGTCAGAACCGGACAGTGAAGGATGAT	1.76	2.4	3.3	0.258	1.12	1.72	0.00608	0.264	-0.191
TCGAGTAGGTTAGTCGGAGCATTCAGCCAACATA	-0.533	-0.461	-0.343	-0.252	-0.401	-0.658	-0.781	-0.307	-0.514
TCATATAGGTAAGACAGGTGAAAGTCGGCATCTA	0.625	0.754	0.411	1.36	1.02	0.828	0.209	0.987	0.18
ATCGAAAGGTCGAGGTGGGTATAGAGAAAGGGAA	3.07	4.26	4.29	1.35	4.24	2.64	0.668	3.34	1.09
CGTCCAAGTTCAAGGTAACGTAACAGAAAGCAGC	2.23	2.83	3.21	4.37	2.15	2.6	1.66	2.45	3.39
TCATATAGGTAAACAGGTGAAAGCCCGTAAGTTA	0.749	0.546	0.364	1.2	1.64	0.571	0.487	1.15	-0.138
TCATATAGGTAATACGGGTGAAAGTCGGCATCTA	0.258	0.35	0.383	1.33	0.921	0.697	0.103	1.25	0.0658
TCATATAGGTAACAGGTGAAAGTCGGTGTGGTAA	1.03	0.519	0.556	1.41	1.11	0.822	0.292	0.96	0.21
TCGGGTAGGTTAGTCGGGGCATTCAGCCAACATA	1.24	0.503	0.704	0.58	0.0388	1.57	1.21	2.88	1.08
